Measured values as given in PubChem BioAssay (Tox21).
Where “and” joins values, the source holds several entries; their conditions need not be identical. Equal values may be shown once. Inconclusive results are not listed. Where a structure was tested more than once in an assay, its records may differ in their call. Calls of active or inactive are those of the source. The call rests on the fitted dose curve; in most records, active means well fitted inhibition curve with a large enough effect in the repeat runs; inconclusive means weak or mixed curves; inactive means no such curve, though single readings can be large or run the other way.

These compounds were tested against Cytochrome P450 2C19 (Homo sapiens) (UniProt P33261) (assay: Cytochrome P450 Family 2 Subfamily C Member 19 (CYP2C19) small molecule antagonists: luciferase reporter qHTS assay (AID 1671197; further: nearly all actives have a fitted effect of over 65% in size)). Settings: P450-Glo CYP2C19 enzyme, luciferin luminescence, 1 h; series mostly up to 115 µM; activity change, negative = inhibition: at the top concentration.
Source text: National Center for Advancing Translational Sciences [NCATS]
U.S. Environmental Protection Agency [EPA]
National Institutes of Environmental Health Sciences [NIEHS]
National Toxicology Program [NTP]
U.S. Food and Drug Administration [FDA]
Cytochrome P450 (CYP) enzymes are membrane-bound hemeproteins that play a key role in metabolism of drugs and xenobiotics. Evaluation of the effect of chemicals on CYP isozymes is useful to minimize the adverse drug reactions and toxicities in drug development process. Tox21 chemicals were tested for their effect on CYP enzyme activities by using P450-Glo (TM) screening systems (Promega Corporation, Madison, WI). These systems provide a luminescent method containing proluciferin substrates and are converted to luciferin products by CYP isozymes. The luciferin products formed are detected with a luciferin detection reagent, and the amount of light produced is proportional to CYP activity. P450-Glo (TM) CYP2C19 screening system (Catalog. No. V9880) was used to detect the compounds that interfere in CYP2C19 activity. The positive control compound used for CYP2C19 assay is ketoconazole (Sigma-Aldrich, St. Louis, MO).
Tox21 Assay Protocol Summary:
Two ul of enzyme-substrate mix was dispensed into medium binding white/solid 1536-well plates (Greiner Bio-One North America Inc., Monroe, NC) using a BioRaptr Flying Reagent Dispenser (FRD, Beckman Coulter, Brea, CA). Compounds dissolved in DMSO and positive control (ketoconazole) were transferred to the assay plates at 23 nl using a Pintool station (Wako, San Diego, CA). The assay plates were incubated at room temperature for 10 min. Then 2 ul of NADPH regeneration solution was added to each well of the assay plates using an FRD and incubated at 37C for 1 h. The reaction was stopped by adding 4 ul of detection reagent using an FRD and after 20 min incubation at room temperature the luminescence signal was measured using a ViewLux plate reader (Perkin Elmer, Shelton, CT). Data were expressed as relative luminescence units.
On the % scale 0 is the no-effect control and ±100 the full control effect; potency means the concentration at half of the fitted maximal effect.

Chain of Cytochrome P450 2C19 (Homo sapiens) (P33261 whole entry, looked up): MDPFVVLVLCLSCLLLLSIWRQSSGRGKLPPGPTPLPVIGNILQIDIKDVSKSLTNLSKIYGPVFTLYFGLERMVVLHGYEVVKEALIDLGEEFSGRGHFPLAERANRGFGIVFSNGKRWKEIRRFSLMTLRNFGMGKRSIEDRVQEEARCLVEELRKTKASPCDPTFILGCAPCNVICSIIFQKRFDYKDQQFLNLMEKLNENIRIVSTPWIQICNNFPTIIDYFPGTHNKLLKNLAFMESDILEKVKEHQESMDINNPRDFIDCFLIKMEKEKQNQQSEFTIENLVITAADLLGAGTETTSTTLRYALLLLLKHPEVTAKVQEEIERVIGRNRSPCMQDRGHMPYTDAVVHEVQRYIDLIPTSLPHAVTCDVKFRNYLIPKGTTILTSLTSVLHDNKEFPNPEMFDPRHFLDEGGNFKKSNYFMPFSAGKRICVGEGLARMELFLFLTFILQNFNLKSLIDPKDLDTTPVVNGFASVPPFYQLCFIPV

Row | Structure (SMILES) | Potency | activity change, negative = inhibition
1 | c1cc2c3c(cccc3c1)CC2 | 45.9 µM (active) and inactive | 
2 | Nc1ccc(Cc2ccc(N)cc2)cc1 | 35 µM (active) and inactive | 
3 | CCCCCCCCCCCC#N | 18 µM (active) and inactive | 
4 | CC(C)(Cl)Cl | 40.6 µM (active) and 71 µM (active) | 
5 | CCC[CH2][Sn]([Cl])([Cl])[Cl] | 40.6 µM (active) and inactive | 
6 | CC(C)(C)OOC(C)(C)C | inactive | 
7 | CN=C=S | 80.4 µM (active) and inactive | 
8 | ClCCBr | 79.4 µM (active) and inactive | 
9 | COC(=O)c1ccccc1N |  | -10.8% (inactive)
10 | O=S(=O)(c1ccc(Cl)cc1)c1cc(Cl)c(Cl)cc1Cl | 251 nM (active) and 252 nM (active) | 
11 | Oc1ccccc1Cl | inactive | 
12 | O=S(=O)(c1ccc(O)cc1)c1ccc(O)cc1 | 17.9 µM (active) and 22.4 µM (active) | 
13 | CC1C=[C-]C=C1.[C-]#[O+].[C-]#[O+].[C-]#[O+].[Mn] | inactive | 
14 | CCOP(OCC)OCC |  | -1.62% (inactive)
15 | CC(C#N)CCC#N (stereo not given) | inactive | 
16 | CC(C)=C[C@@H]1[C@@H](C(=O)OCc2coc(Cc3ccccc3)c2)C1(C)C | 10 µM (active) and 4.36 µM (active) | 
17 | CCCCCCCCCl |  | 14.6% (inactive)
18 | Clc1ccccc1Cl |  | 11.4% (inactive)
19 | CCCC1COC(Cn2cncn2)(c2ccc(Cl)cc2Cl)O1 (stereo not given) | 456 nM (active) and 356 nM (active) | 
20 | COC(=O)c1ccccc1C(=O)OC | 71.4 µM (active) | 

Row | Structure (SMILES) | Potency | activity change, negative = inhibition
21 | C1CN2CCN1CC2 | inactive | 
22 | O=NN1CCCC1 | 33.2 µM (active) and inactive | 
23 | O=c1ccc(=O)[nH][nH]1 |  | -3.2% (inactive)
24 | ClCc1cccnc1 | 69.8 µM (active) and inactive | 
25 | NCCc1ccc(O)cc1 | 49.9 µM (active) and inactive | 
26 | O=NN1CCCCCCC1 |  | 12.1% (inactive)
27 | C#CC(C)(C)NC(=O)c1cc(Cl)cc(Cl)c1 | 8.04 µM (active) and 39.9 µM (active) | 
28 | Cn1cc(-c2ccccc2)c(=O)c(-c2cccc(C(F)(F)F)c2)c1 | 1.95 µM (active) and 2.83 µM (active) | 
29 | CON(C)C(=O)Nc1ccc(Cl)c(Cl)c1 | 16 µM (active) and 39.9 µM (active) | 
30 | CC(=O)C=C(C)C |  | -11.1% (inactive)
31 | CC(Br)C(=O)O (stereo not given) | 45.3 µM (active) | 
32 | C1CC2OC2CC1C1CO1 (stereo not given) | 69.7 µM (active) | 
33 | CC1OC(C)OC(C)O1 (stereo not given) | inactive | 
34 | NCC(O)c1ccc(O)cc1 (stereo not given) | inactive | 
35 | Cc1cccc([N+](=O)[O-])c1 |  | -6.45% (inactive)
36 | CCC[N+](=O)[O-] | 27.8 µM (active) | 
37 | CN(C)CCO | inactive | 
38 | CCC12COCN1COC2 | 35.6 µM (active) | 
39 | CCCCN(CC)C(=O)SCCC | 80.5 µM (active) and inactive | 
40 | c1ccc2c(c1)oc1ccccc12 | 40.5 µM (active) | 
